# According to PubChem BioAssay (NCATS):
# “And” between values parts separate entries of the source, which are not always exact repeats. Equal values may be shown once. Records with an inconclusive call do not appear. The source made the active and inactive calls. Unless noted, no rule for the calls is given here.
# Key:
# [1] = qHTS profiling of the MIPE4 collection as inhibitors of Plasmodium falciparum (3D7) proliferation (AID 743344);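 also: scaled between DMSO vehicle wells and 0.29 µM artemisinin as full inhibition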; conditions: P. falciparum 3D7 in erythrocytes, SYBR Green DNA fluorescence, 72 h; at 28.5 µM unless noted
# Procedure, shortened: (§1)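 Parasite DNA was quantified by SYBR Green I fluorescence (ex 485, em 535 nm) after overnight lysis in saponin/Triton buffer at room temperature. Cultures at 0.3% parasitemia and 2.5% hematocrit were first exposed to compound for 72 h at 37 C; signals were normalised to artemisinin (0.29 uM) and vehicle wells.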
# [2] = qHTS profiling of the MIPE4 collection as inhibitors of Plasmodium falciparum (DD2) proliferation (AID 743345); conditions: P. falciparum Dd2 in erythrocytes, SYBR Green DNA, 72 h; at 28.5 µM unless noted
# Procedure, shortened: as §1
# [3] = qHTS profiling of the MIPE4 collection as inhibitors of Plasmodium falciparum (DD2) proliferation (Rep 2) (AID 743346); conditions: P. falciparum Dd2 in erythrocytes, SYBR Green DNA, 72 h; at 28.5 µM unless noted
# Procedure, shortened: as §1
# [4] = qHTS profiling of the MIPE4 collection as inhibitors of Plasmodium falciparum (HB3) proliferation (AID 743347);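 also: plate controls were DMSO vehicle wells for no effect and artemisinin wells for full effect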; conditions: P. falciparum HB3 in erythrocytes, SYBR Green DNA, 72 h; at 28.5 µM unless noted
# Procedure, shortened: as §1
# [5] = High-throughput drug toxicity screening in the BPDCN cell line Gen2.2 (AID 1224824); conditions: Gen2.2 BPDCN cells; at 45.8 µM (top of the series) unless noted;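 also: cells exposed to compounds for 48 h before reading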
# Procedure, shortened: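 Gen2.2 cells, 500 per well in phenol red-free RPMI with 10% FBS, exposed to compounds 48 h at 37 C, 5% CO2; viability by CellTiter-Glo luminescence. Percent activity scaled to DMSO (100%) and 9.2 uM bortezomib final (0%).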
# [6] = High-throughput drug toxicity screening in the BPDCN cell line Cal-1 (AID 1224825); conditions: Cal-1 BPDCN cell viability, qHTS; at 45.8 µM (top of the series) unless noted
# Procedure, shortened: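 Percent activity derived from CellTiter-Glo luminescence, scaling DMSO to 100% and 9.2 uM final bortezomib to 0%. BPDCN Cal-1 cells (500/well, RPMI plus 10% FBS) incubated with compounds 48 hours at 37C before reading.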
# [7] = qHTS assay for measurement of the activity of small molecule inhibitors on Zika virus induced Caspase-3 activity in human iPSC derived neural progenitor cells (hNPCs) (AID 1224857; active = well fitted curve in the direction sought with a large enough effect; an effect the other way counts as inactive or inconclusive; also: % of control where 0% means no effect; nearly all actives have a fitted effect of over 65% in size); conditions: hNPCs ZIKV-induced caspase-3/7, Caspase-Glo luminescence, 6 h; series mostly up to 45.7 µM
# Procedure, shortened: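 Human iPSC-derived neural progenitor cells pretreated 1 hr with compounds, then infected with Zika virus (2 FFU/cell) for 6 hours at 37 C. Caspase-3/7 measured by Caspase-Glo luminescence; % inhibition calculated from induction scaled to uninfected (0%) and infected (100%) wells.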
# [8] = qHTS profiling for inhibitors of Plasmodium falciparum (HB3) proliferation (AID 743324; active = well fitted curve in the direction sought with a large enough effect; an effect the other way counts as inactive or inconclusive;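 also: 100% = DMSO vehicle wells and 0% = artemisinin-treated control wells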); conditions: Plasmodium falciparum HB3 blood-stage proliferation; at 28.7 µM (top of the series) unless noted
# Procedure, shortened: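 SYBR Green fluorescence (485 ex/535 em) of lysed cultures, incubated overnight at room temperature in the dark, quantifies parasite DNA. Infected erythrocytes at 0.3% parasitemia and 2.5% hematocrit were exposed 72 h; values normalized to DMSO and 0.29 uM artemisinin controls.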
SMILES,"parasite growth, % of DMSO control [1]","parasite growth remaining, % of DMSO control (lower = more inhibition) [2]","parasite growth, % of control (lower = inhibition) [3]","growth, % of control [4]","cell viability, % of control (lower = more cytotoxic) [5]",viability (% of control) [6],Potency [7],"remaining proliferation (% of control), lower = more inhibition [8]"
CC(=O)Oc1ccccc1C(=O)O,93.6%,90.5%,90.6%,94.6%,125%,135%,inactive,
N#CC[C@H](C1CCCC1)n1cc(-c2ncnc3[nH]ccc23)cn1,21.5%,64.4%,,40.5%,230%,56.3%,inactive,18.5%
NC(=O)c1ccc(-c2nc(-c3ccc4c(c3)OCO4)c(-c3ccccn3)[nH]2)cc1,42.9%,55.7%,32.2%,18.7%,624%,113%,inactive,71.6%
CN(C(=O)c1ccc(F)cc1C(F)(F)F)C1CCN(c2nnc(-c3ccnn3C)c3ccccc23)CC1,16.1%,61.1%,45.1%,,13.6%,80.2%,inactive,
C1COC(NC(C2CC2)C2CC2)=N1,72.7%,88.7%,67.2%,82.6%,33.1%,53.6%,inactive,
Nc1nc2c(ncn2COCCO)c(=O)[nH]1,96.7%,97.6%,124%,99.6%,126%,34.4%,inactive,
Cn1cnc([N+](=O)[O-])c1Sc1ncnc2nc[nH]c12,47.3%,87.7%,33.8%,45.9%,16.2%,93.1%,inactive,
CCN(CC)CCCC(C)Nc1nc(C)cc(Nc2ccc3nc(C)cc(N)c3c2)n1 (stereo not drawn),25%,21.1%,,,55.4%,74.8%,inactive,
CC(C)(N)C(=O)N[C@H](COCc1ccccc1)C(=O)N1CCC2(CC1)CN(S(C)(=O)=O)c1ccccc12,22.8%,10.9%,7.19%,26.2%,14.7%,71%,inactive,1.31%
CN1CCN(CCCN2c3ccccc3Sc3ccc(C(F)(F)F)cc32)CC1,108%,97.5%,101%,83%,55.3%,77.3%,inactive,
CC(C=CC1=C(C)CCCC1(C)C)=CC=CC(C)=CC(=O)O,76.8% and 52.8%,85.9% and 87.9%,81.2% and 51.5%,106% and 85.5%,49.1% and 83.4%,39.4% and 7.95%,inactive,
CCOC(=O)N1CCC(=C2c3ccc(Cl)cc3CCc3cccnc32)CC1,14.5%,56.2%,28.5%,13.8%,186%,87.3%,inactive,
CS(=O)(=O)c1cccc(CNc2nc(Nc3ccc4c(c3)CCC(=O)N4)ncc2C(F)(F)F)c1,12.1%,14.8%,28.9%,10.1%,13.6%,7.96%,inactive,101%
COc1cc(Nc2ncc3c(n2)-c2ccc(Cl)cc2C(c2c(F)cccc2OC)=NC3)ccc1C(=O)O,24.7%,69.6%,,30.2%,24.8%,28.7%,,61.2%
CCCC(CCC)C(=O)O,,103%,148%,111%,83.8%,100%,inactive,
CCOc1ccc(Cc2cc([C@@H]3O[C@H](CO)[C@@H](O)[C@H](O)[C@@H]3O)ccc2Cl)cc1,136%,104%,,,55.1%,19.9%,,112%
Cc1cccc(-c2[nH]c(C(C)(C)C)nc2-c2ccc3nccnc3c2)n1,23.7%,47.6%,34.2%,,391%,15.5%,,27%
C[C@]12CC[C@H](O)CC1=CC[C@@H]1[C@H]2CC[C@]2(C)C(c3cccnc3)=CC[C@H]12,7.02% [at 9.64 µM],10% [at 9.64 µM],,,,98.4% [at 23.2 µM],inactive,24.9%
Cc1ccc(-n2nc(C(C)(C)C)cc2NC(=O)Nc2ccc(OCCN3CCOCC3)c3ccccc23)cc1,29.4%,84.5%,31.6%,72.4%,240%,64.8%,,5.8%
O=C1CCc2cc(OCCCCc3nnnn3C3CCCCC3)ccc2N1,90.8%,99.1%,115%,,137%,84.4%,,
Cn1c(=O)c(F)c(Nc2ccc(I)cc2F)c2c(=O)n(C[C@@H](O)CO)cnc21,12.8%,86.9%,24.5%,,,33%,inactive,68.4%
CN[C@@H](C)C(=O)N[C@H]1CCCC[C@H]2CC[C@@H](C(=O)N[C@@H](c3ccccc3)c3cn(CCCCc4ccc(CCCCn5cc([C@@H](NC(=O)[C@@H]6CC[C@@H]7CCCC[C@H](NC(=O)[C@H](C)NC)C(=O)N76)c6ccccc6)nn5)cc4)nn3)N2C1=O,5.44%,8.15%,9.02%,,28%,1.94%,,-1.02%
